According to PubChem BioAssay:
The source made the active and inactive calls.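 The calls were made as follows, unless noted: active = fluorescence slope after compound addition differing from the mean of all screened samples at 99.7% confidence, in either direction; inactive = the rest.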

Key:
[1] = inhibitors of TNFa-induced NFkB p65 translocation, primary screen, imaging, HUVEC, MLSMR starter and 10KST1 sets (AID 438;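 active = inhibition above 20% together with a positive visual image hit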;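 also: compound added about 3h40 before a 20 min TNFalpha stimulation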;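 as to inhibition: signal is the nuclear over cytoplasmic p65 intensity ratio per well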); details: HUVEC TNFa-induced p65 nuclear translocation; cell count: measured here: nuclei count (cytotoxicity indicator), at 2.08 µM; inhibition: at 2 µM, stronger effect = higher value, 0% TNFa-plus-vehicle, 100% no-TNFa wells
[2] = inhibitors of mutant huntingtin aggregation, primary screen, imaging, exon1htt(103Q)mCFP cells, high-content imaging (AID 483;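 active = visual image review flags a hit and inhibition of aggregation exceeds 20%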;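 also: compound exposure lasted 3 days before fixation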;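 as to nuclei count: percent of the per-plate median nuclei count of sample wells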); details: exon1htt(103Q)mCFP cell line, aggregate imaging, at 2 µM; inhibition of aggregation: stronger effect = higher value; nuclei count: measured here: cell count, toxicity
[3] = inhibitors of E-selectin induction by TNFa, primary screen, imaging, HUVEC, immunofluorescence, MLSMR starter and 10KST1 sets (AID 487;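 active = visually confirmed hit in the image check and inhibition above 20%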;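 as to inhibition: signal is fraction of cell area covered by stained E-selectin grains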;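 as to nuclei count: 100% = median nuclei count of all wells on the same plate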); details: HUVEC TNFalpha-induced E-selectin immunofluorescence imaging, at 2 µM; inhibition: stronger effect = higher value; nuclei count: measured here: cell number, toxicity
[4] = molecular target: Voltage-gated potassium channel subunit beta-2 (Rattus norvegicus) (UniProt P62483); experiment: KvBeta enzyme negative modulators, primary screen, biochemical, NADPH fluorescence (AID 622;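 active = fluorescence slope higher than the sample average by over 3 SD, cut at about -0.22 in these data, passing the limit was not always enough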;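 also: slope of raw intensity against log time taken from 70 to 1610 s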); details: recombinant KvBeta, 4-cyanobenzaldehyde reduction, at 10 µM, stronger effect = higher value
[5] = molecular target: Voltage-gated potassium channel subunit beta-2 (Rattus norvegicus) (UniProt P62483); experiment: KvBeta positive modulators, primary screen, biochemical, NADPH fluorescence (AID 623;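 active = NADPH fluorescence slope more negative than the mean of all samples by about 3 SD, 99.7% confidence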;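 also: fluorescence intensity change per second fitted from 20 to 320 s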); details: Recombinant KvBeta, NADPH fluorescence decrease slope, 10 min; at 10 µM; stronger effect = lower value
[6] = molecular target: Alpha-2C adrenergic receptor (Homo sapiens) (UniProt P18825); experiment: modulators of alpha2C/GIRK thallium flux, primary screen, cell-based, HEK293 alpha2C/GIRK1/2 (AID 624); details: thallium flux BTC fluorescence, at 10 µM, actives lie on both sides;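 also: slope of fluorescence ratio to pre-addition baseline per second over 15 to 24 s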
[7] = inhibitors of Sendai virus-induced IRF3 signaling, primary screen, TLR/RLR signaling modifier project, cell-based, Sendai virus stimulus, luciferase, 10K MLSCN set (AID 602276;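 active = inhibition at or above 50% at 10 µM; inactive = inhibition below 50%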;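 also: firefly luciferase from ISG56 promoter only with Renilla not read in this screen; 0% = Sendai virus plus DMSO and 100% = medium plus DMSO without virus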); details: HEK293 RL24 IRF3 luciferase reporter, at 10 µM, stronger effect = higher value
[8] = inhibitors of poly I:C-induced TLR3 signaling, primary screen, cell-based, poly I:C stimulus, luciferase, 10K MLSCN set (AID 602277;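 active = inhibition of the reporter signal at or above 50%; inactive = inhibition below 50%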); details: HEK293-TLR3 RL24 IRF3 luciferase reporter, at 10 µM, stronger effect = higher value

Chain of Voltage-gated potassium channel subunit beta-2 (Rattus norvegicus) (P62483 whole entry, looked up): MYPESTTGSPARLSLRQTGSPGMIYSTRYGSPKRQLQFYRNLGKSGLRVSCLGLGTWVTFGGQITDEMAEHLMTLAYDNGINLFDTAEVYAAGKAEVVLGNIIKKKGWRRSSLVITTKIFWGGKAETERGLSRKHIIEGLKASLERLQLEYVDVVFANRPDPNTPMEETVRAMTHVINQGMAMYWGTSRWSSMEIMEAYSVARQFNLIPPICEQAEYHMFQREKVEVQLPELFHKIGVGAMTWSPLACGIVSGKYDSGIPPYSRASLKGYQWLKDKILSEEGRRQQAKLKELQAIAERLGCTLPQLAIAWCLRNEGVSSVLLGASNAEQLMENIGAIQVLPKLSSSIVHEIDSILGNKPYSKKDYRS
Chain of Alpha-2C adrenergic receptor (Homo sapiens) (P18825 whole entry, looked up): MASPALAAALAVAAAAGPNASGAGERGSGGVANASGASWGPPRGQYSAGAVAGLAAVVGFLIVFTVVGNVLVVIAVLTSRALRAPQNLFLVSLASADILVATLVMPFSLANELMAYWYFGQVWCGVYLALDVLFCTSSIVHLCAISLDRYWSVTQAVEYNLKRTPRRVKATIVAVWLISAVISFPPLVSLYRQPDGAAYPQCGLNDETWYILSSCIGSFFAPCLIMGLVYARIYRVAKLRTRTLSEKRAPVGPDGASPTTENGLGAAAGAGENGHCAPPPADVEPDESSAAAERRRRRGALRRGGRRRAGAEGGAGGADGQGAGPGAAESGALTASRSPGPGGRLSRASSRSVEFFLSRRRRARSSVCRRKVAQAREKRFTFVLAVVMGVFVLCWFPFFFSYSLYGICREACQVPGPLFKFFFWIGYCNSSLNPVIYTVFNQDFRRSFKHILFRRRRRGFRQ

Structure (SMILES) | cell count [1] | inhibition [1] | inhibition of aggregation [2] | nuclei count [2] | inhibition [3] | nuclei count [3] | fluorescence slope [4] | NADPH fluorescence slope [5] | slope [6] | inhibition [7] | inhibition [8]
COc1ccc(Cl)cc1-c1n[nH]c(=S)o1 | 546 | 8.2% (inactive) | -5.3% (inactive) | 104% | -86.8% (inactive) | 111% | -0.378 (inactive) | -3.6e-05 (inactive) | 0.00602 (inactive) | 20.2% (inactive) | 23.5% (inactive)
CC1=C(n2nnc3ccccc32)C(c2ccccc2)C(C#N)=C(N)O1 (configuration not stated) | 424 | 1.5% (inactive) | 13.7% (inactive) | 90.7% | 27.5% (inactive) | 113% | -0.364 (inactive) | -0.00012 (inactive) | 0.00512 (inactive) | 17.5% (inactive) | 32% (inactive)
Cn1c2ccccc2c2ncn(CCCN3CCOCC3)c(=O)c21 | 715 | -0.6% (inactive) | -15.1% (inactive) | 94% | 5.6% (inactive) | 113% | -0.383 (inactive) | 2e-05 (inactive) | 0.00539 (inactive) | 5.16% (inactive) | 23.7% (inactive)
COc1ccc(-n2c(Cc3cccn3C)nnc2SCC(=O)Nc2ccccc2)cc1 | 527 | -11.3% (inactive) | 6.5% (inactive) | 79.8% | -20.6% (inactive) | 116% | -0.55 (inactive) | -2.9e-05 (inactive) | 0.00572 (inactive) | 15.3% (inactive) | 36.7% (inactive)
CC(C)N(Cc1nc(-c2ccc(Cl)cc2)no1)C(=O)CN(C)S(=O)(=O)c1ccc(Cl)cc1 | 629 | -2.8% (inactive) | -11.8% (inactive) | 95.7% | -53.8% (inactive) | 106% | -0.467 (inactive) | -5.4e-05 (inactive) | 0.00647 (inactive) | 20.4% (inactive) | 25.9% (inactive)
Cc1nc(CCNS(=O)(=O)c2cccs2)cs1 | 371 | -4.4% (inactive) | 6.9% (inactive) | 108% | -20.4% (inactive) | 102% | -0.566 (inactive) | 2.6e-05 (inactive) | 0.00608 (inactive) | -9.77% (inactive) | -22.4% (inactive)
Cc1ccc2[nH]c(=O)c(CN(Cc3ccc4c(c3)OCO4)Cc3nnnn3Cc3ccco3)cc2c1 | 638 | 2.2% (inactive) | -15.3% (inactive) | 94.1% | -74.1% (inactive) | 122% | -0.622 (inactive) | -7e-06 (inactive) | 0.00625 (inactive) | 9.33% (inactive) | 12.2% (inactive)
